According to the supplement of paper PMC10849652:
The full data set covers some 7,900 targets. This sample favours those with a hit. About 0.6% of all pairs of compound and target were hits.

compound: CN(CCOC1=CC=C(C=C1)C[C@H]2C(=O)NC(=O)S2)C3=CC=CC=N3 (racemic) [rosiglitazone]; experiment: log2 fold change, soluble protein after heating vs DMSO (PISA); higher = thermal stabilisation; K562 cells, 10 uM, 30 min; active = over 0.2 and 3.5 SD of the protein, either way, in both replicates (recomputed)
Procedure, shortened: (§1)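 For each measurement, 10 μM compound was applied for 30 min to K562 cells at 2×10^6 cells/mL. Aliquots were heated for 3 min across 48°C-58°C, pooled, and extracted in PBS with 0.5% NP-40 at 4°C; the supernatant after 21,000xg for 90 min was soluble protein. This was quantified by TMTpro 16plex LC-MS/MS with channel sums equalised, and thermal stability was reported relative to control samples from duplicates, on a log2 fold-change scale.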

Sequence of UniProt Q16539 (Q16539 whole entry, looked up): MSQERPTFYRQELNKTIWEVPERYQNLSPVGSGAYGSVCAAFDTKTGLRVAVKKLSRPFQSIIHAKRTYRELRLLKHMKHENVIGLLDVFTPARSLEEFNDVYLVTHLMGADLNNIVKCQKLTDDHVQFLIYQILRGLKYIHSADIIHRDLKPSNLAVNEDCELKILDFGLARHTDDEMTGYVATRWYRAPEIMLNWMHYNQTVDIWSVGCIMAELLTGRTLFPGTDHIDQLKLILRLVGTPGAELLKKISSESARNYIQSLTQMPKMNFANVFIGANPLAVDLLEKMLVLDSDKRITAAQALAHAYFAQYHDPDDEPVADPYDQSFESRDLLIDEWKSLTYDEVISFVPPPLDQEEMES
Sequence of UniProt Q9NVC6 (Q9NVC6 whole entry, looked up): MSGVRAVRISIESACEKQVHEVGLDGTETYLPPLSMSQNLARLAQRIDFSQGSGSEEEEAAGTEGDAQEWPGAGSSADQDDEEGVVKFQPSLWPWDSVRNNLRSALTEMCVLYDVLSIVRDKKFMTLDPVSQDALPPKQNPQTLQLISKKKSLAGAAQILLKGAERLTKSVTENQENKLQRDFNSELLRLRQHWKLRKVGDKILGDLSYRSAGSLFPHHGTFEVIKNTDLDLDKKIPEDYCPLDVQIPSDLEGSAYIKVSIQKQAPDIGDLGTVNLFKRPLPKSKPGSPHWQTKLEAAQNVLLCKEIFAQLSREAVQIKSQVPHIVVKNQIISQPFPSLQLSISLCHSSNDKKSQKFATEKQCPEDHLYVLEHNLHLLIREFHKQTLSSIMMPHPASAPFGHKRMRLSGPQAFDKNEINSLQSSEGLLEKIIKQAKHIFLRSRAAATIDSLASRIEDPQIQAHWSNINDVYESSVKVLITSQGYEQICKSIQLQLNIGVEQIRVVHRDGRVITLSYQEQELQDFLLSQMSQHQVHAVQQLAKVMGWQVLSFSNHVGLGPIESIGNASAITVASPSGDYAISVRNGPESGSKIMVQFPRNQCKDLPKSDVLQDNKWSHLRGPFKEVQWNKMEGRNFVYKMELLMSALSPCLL
Sequence of UniProt O43934 (O43934 whole entry, looked up): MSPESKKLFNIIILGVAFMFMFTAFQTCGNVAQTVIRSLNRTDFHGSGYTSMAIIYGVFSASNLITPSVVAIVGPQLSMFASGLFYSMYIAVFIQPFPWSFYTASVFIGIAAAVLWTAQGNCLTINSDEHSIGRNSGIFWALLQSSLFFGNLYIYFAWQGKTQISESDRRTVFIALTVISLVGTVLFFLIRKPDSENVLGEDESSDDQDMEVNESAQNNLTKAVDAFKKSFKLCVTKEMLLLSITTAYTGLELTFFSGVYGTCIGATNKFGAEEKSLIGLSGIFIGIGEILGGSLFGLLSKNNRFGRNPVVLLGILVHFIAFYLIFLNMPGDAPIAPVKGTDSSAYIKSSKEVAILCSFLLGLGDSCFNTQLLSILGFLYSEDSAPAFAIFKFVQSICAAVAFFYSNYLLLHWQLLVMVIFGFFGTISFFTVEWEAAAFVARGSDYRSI
Sequence of UniProt Q9BQD3 (Q9BQD3 whole entry, looked up): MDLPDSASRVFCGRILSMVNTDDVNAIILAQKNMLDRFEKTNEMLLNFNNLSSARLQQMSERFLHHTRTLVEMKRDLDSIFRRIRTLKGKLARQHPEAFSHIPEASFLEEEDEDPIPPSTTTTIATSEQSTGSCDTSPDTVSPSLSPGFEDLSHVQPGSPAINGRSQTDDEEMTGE
Sequence of UniProt Q9P244 (Q9P244 whole entry, looked up): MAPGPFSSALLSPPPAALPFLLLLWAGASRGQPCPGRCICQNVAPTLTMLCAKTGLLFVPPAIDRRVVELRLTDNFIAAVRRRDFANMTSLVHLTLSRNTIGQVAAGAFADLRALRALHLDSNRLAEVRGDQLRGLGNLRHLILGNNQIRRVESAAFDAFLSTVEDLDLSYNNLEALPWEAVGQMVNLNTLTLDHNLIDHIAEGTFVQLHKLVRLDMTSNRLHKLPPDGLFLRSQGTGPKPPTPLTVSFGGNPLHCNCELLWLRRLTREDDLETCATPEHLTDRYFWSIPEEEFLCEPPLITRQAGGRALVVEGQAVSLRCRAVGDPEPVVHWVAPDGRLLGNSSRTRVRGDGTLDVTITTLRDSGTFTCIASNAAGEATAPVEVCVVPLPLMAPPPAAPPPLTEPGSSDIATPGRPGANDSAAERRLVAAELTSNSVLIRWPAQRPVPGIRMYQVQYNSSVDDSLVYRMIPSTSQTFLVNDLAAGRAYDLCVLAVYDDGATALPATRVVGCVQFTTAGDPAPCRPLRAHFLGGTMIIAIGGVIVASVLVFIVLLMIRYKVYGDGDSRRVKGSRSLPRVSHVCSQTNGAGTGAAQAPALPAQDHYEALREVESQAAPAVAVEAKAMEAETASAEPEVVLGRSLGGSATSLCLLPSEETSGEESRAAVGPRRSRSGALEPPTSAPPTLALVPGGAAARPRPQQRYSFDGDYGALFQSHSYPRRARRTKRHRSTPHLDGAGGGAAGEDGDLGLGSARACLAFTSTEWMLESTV
Sequence of UniProt Q93074 (Q93074 whole entry, looked up): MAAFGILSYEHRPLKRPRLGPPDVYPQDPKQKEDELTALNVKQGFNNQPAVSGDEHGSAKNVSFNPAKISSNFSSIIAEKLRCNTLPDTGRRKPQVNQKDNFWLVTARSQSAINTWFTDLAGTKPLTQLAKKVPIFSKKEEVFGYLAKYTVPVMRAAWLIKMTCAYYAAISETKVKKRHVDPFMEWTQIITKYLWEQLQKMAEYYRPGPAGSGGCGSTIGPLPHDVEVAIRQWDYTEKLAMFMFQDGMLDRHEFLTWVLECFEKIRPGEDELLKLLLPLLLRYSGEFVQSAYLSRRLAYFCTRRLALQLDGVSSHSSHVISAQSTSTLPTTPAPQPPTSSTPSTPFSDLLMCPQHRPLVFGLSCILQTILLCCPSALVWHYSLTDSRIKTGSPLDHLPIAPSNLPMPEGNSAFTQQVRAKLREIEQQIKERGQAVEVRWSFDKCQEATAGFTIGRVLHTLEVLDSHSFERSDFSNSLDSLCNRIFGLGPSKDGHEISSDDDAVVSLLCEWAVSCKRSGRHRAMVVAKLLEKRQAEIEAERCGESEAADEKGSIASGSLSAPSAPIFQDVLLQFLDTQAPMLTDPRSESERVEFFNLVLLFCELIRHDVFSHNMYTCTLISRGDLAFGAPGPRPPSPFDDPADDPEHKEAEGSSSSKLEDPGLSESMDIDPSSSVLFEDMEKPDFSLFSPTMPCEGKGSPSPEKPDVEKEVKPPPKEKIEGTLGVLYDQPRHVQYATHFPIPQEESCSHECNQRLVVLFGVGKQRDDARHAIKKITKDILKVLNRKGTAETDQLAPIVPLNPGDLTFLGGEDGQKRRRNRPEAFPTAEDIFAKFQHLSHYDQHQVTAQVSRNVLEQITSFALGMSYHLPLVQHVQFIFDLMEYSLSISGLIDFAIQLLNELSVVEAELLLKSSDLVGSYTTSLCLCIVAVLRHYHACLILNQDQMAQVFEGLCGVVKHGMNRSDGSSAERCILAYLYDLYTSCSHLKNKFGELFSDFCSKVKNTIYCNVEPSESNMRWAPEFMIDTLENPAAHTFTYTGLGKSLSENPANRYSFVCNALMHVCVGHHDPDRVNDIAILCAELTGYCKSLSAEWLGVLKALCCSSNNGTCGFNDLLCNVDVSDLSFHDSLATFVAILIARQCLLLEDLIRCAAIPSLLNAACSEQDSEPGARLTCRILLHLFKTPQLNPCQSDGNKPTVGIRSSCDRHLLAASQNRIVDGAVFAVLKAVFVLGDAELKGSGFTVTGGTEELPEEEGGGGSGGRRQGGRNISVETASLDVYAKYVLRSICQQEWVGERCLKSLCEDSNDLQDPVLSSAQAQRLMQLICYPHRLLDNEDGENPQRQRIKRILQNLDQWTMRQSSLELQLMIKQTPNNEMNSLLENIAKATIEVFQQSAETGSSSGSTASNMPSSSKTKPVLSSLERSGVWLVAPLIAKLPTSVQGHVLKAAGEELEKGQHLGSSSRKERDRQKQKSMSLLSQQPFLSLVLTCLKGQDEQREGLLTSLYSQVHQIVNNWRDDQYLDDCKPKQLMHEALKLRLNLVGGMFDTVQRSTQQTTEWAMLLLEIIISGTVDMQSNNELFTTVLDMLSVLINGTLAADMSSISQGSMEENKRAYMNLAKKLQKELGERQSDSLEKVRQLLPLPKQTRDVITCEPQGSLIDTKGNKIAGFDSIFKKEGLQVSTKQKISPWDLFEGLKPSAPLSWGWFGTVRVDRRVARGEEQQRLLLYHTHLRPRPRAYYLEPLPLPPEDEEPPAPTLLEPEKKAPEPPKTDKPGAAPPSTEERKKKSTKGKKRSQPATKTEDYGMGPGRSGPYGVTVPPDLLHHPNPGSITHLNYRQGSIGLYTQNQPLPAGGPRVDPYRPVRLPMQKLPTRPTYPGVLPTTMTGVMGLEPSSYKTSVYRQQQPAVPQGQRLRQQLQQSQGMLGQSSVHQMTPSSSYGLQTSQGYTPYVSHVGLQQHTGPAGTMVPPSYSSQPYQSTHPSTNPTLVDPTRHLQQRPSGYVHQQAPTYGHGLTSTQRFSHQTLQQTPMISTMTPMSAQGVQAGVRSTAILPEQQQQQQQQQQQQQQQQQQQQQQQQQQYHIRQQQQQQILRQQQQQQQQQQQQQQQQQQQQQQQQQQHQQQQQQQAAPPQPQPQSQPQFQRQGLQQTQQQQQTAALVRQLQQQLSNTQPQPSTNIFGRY
Sequence of UniProt Q92551 (Q92551 whole entry, looked up): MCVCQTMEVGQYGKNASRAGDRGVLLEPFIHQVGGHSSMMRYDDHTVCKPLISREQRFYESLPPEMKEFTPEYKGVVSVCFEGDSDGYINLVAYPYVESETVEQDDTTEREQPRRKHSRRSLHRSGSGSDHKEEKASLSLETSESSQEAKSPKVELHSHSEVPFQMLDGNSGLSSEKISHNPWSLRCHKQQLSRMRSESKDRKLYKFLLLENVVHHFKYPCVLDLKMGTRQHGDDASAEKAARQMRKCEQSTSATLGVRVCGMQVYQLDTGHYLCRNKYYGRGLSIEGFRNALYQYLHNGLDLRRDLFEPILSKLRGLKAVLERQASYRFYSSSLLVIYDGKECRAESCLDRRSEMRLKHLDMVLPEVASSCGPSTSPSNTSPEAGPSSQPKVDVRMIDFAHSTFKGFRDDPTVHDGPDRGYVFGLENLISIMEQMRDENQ

| Target | log2 fold change |
| --- | --- |
| LENG8 (UniProt Q96PV6) | 0.017 (inactive) |
| LRFN1 (UniProt Q9P244) | 0.006 (inactive) |
| MASTL (UniProt Q96GX5) | -0.006 (inactive) |
| MCOLN3 (UniProt Q8TDD5) | 0.128 (inactive) |
| IP6K1 (UniProt Q92551) | 0.091 (inactive) |
| MARCHF3 (UniProt Q86UD3) | 0.093 (inactive) |
| MED25 isoform 3 (UniProt Q71SY5) | 0.018 (inactive) |
| KXD1 (UniProt Q9BQD3) | 0.047 (inactive) |
| MAP4 isoform 5 (UniProt P27816) | 0.008 (inactive) |
| ILRUN (UniProt Q9H6K1) | -0.019 (inactive) |

compound: CN1C2=C(C3=C1C(=O)N(N=C3)CC4=CC(=CC=C4)N)SC(=C2)S(=O)C; experiment: as above
Procedure, shortened: as §1

| Target | log2 fold change |
| --- | --- |
| MAPK14 (UniProt Q16539) | -0.231 (inactive) |
| ITM2B (UniProt Q9Y287) | -0.197 (inactive) |
| METAP1D (UniProt Q6UB28) | 0.052 (inactive) |
| IL27RA (UniProt Q6UWB1) | -0.219 (inactive) |
| LPGAT1 (UniProt Q92604) | -0.029 (inactive) |
| MED12 isoform 2 (UniProt Q93074) | 0.154 (inactive) |
| KMT2C isoform 3 (UniProt Q8NEZ4) | 0.026 (inactive) |
| LUM (UniProt P51884) | 0.054 (inactive) |
| LRBA, A0A494BZW2 | 0.043 (inactive) |
| IMMP1L (UniProt Q96LU5) | -0.097 (inactive) |
| KIF3B (UniProt O15066) | -0.052 (inactive) |
| MED8 isoform 2 (UniProt Q96G25) | 0.052 (inactive) |
| MFSD8 (UniProt Q8NHS3) | 0.046 (inactive) |
| MED22 (UniProt Q15528) | -0.043 (inactive) |
| MARK2 (UniProt E9PC69) | 0.187 (inactive) |
| MBLAC1 (UniProt A4D2B0) | -0.021 (inactive) |
| MAGEA8 (UniProt P43361) | 0.038 (inactive) |
| MAP4K4 isoform 6 (UniProt O95819) | 0.261 (inactive) |
| MELK (UniProt Q14680) | 0.034 (inactive) |
| KCNK5 (UniProt O95279) | 0.223 (inactive) |
| MAN2B2 (UniProt Q9Y2E5) | 0.013 (inactive) |
| MFSD11 (UniProt O43934) | -0.026 (inactive) |
| LENG8 (UniProt Q96PV6) | -0.225 (inactive) |
| LRFN1 (UniProt Q9P244) | 0.069 (inactive) |
| MASTL (UniProt Q96GX5) | 0.081 (inactive) |
| IP6K1 (UniProt Q92551) | 0.147 (inactive) |
| MED25 isoform 3 (UniProt Q71SY5) | -0.155 (inactive) |
| KXD1 (UniProt Q9BQD3) | 0.011 (inactive) |
| MED17 (UniProt Q9NVC6) | 0.036 (inactive) |
| ILRUN (UniProt Q9H6K1) | -0.09 (inactive) |

compound: CN1CCC(CNc2ccc3ncc(-c4cccc(OC(F)(F)F)c4)n3n2)CC1; experiment: as above
Procedure, shortened: as §1

| Target | log2 fold change |
| --- | --- |
| MAPK14 (UniProt Q16539) | -0.03 (inactive) |
| MED12 isoform 2 (UniProt Q93074) | -0.071 (inactive) |
| KMT2C isoform 3 (UniProt Q8NEZ4) | -0.337 (active) |
| LRBA, A0A494BZW2 | -0.115 (inactive) |
| KIF3B (UniProt O15066) | 0.378 (active) |
| MFSD8 (UniProt Q8NHS3) | 0.127 (inactive) |
| MCM10 (UniProt Q7L590) | 0.096 (inactive) |
| MBLAC1 (UniProt A4D2B0) | 0.063 (inactive) |
| MAGEA8 (UniProt P43361) | -0.07 (inactive) |
| KIZ (UniProt Q2M2Z5) | -0.399 (inactive) |
| MELK (UniProt Q14680) | -0.426 (inactive) |
| KCNK5 (UniProt O95279) | -0.073 (inactive) |
| MFSD11 (UniProt O43934) | -0.345 (active) |
| LENG8 (UniProt Q96PV6) | -0.238 (inactive) |
| MCOLN3 (UniProt Q8TDD5) | -0.084 (inactive) |
| IP6K1 (UniProt Q92551) | -0.052 (inactive) |
| MED25 isoform 3 (UniProt Q71SY5) | -0.043 (inactive) |
| KXD1 (UniProt Q9BQD3) | -0.096 (inactive) |
| MED17 (UniProt Q9NVC6) | -0.134 (inactive) |

compound: CN1CCN(CCOc2cc(OC3CCOCC3)c3c(Nc4c(Cl)ccc5c4OCO5)ncnc3c2)CC1 [saracatinib]; experiment: as above
Procedure, shortened: as §1

| Target | log2 fold change |
| --- | --- |
| MAPK14 (UniProt Q16539) | 0.261 (inactive) |
| ITM2B (UniProt Q9Y287) | -0.181 (inactive) |
| METAP1D (UniProt Q6UB28) | 0.088 (inactive) |
| IL27RA (UniProt Q6UWB1) | 0.062 (inactive) |
| LPGAT1 (UniProt Q92604) | 0.111 (inactive) |
| MED12 isoform 2 (UniProt Q93074) | 0.072 (inactive) |
| KMT2C isoform 3 (UniProt Q8NEZ4) | -0.026 (inactive) |
| LUM (UniProt P51884) | 0.081 (inactive) |
| LRBA, A0A494BZW2 | -0.005 (inactive) |
| IMMP1L (UniProt Q96LU5) | -0.041 (inactive) |
| KIF3B (UniProt O15066) | -0.068 (inactive) |
| MED8 isoform 2 (UniProt Q96G25) | 0.003 (inactive) |
| MFSD8 (UniProt Q8NHS3) | 0.078 (inactive) |
| MED22 (UniProt Q15528) | -0.089 (inactive) |
| MARK2 (UniProt E9PC69) | -0.103 (inactive) |
| MBLAC1 (UniProt A4D2B0) | 0.164 (inactive) |
| MAGEA8 (UniProt P43361) | -0.006 (inactive) |
| MAP4K4 isoform 6 (UniProt O95819) | -0.108 (inactive) |
| MELK (UniProt Q14680) | -0.005 (inactive) |
| KCNK5 (UniProt O95279) | -0.444 (inactive) |
| MAN2B2 (UniProt Q9Y2E5) | -0.015 (inactive) |
| MFSD11 (UniProt O43934) | 0.092 (inactive) |
| LENG8 (UniProt Q96PV6) | -0.112 (inactive) |
| LRFN1 (UniProt Q9P244) | 0.053 (inactive) |
| MASTL (UniProt Q96GX5) | 0.107 (inactive) |
| IP6K1 (UniProt Q92551) | -0.174 (inactive) |
| MED25 isoform 3 (UniProt Q71SY5) | -0.079 (inactive) |
| KXD1 (UniProt Q9BQD3) | -0.097 (inactive) |
| MED17 (UniProt Q9NVC6) | -0.063 (inactive) |
| ILRUN (UniProt Q9H6K1) | -0.132 (inactive) |
